Screening data deposited in PubChem BioAssay by National Center for Advancing Translational Sciences (NCATS).
Cruzain inh noDet – inhibitors of Trypanosoma cruzi cruzain without detergent | purified cruzain, Z-FR-AMC fluorescence, no detergent | Potency, µM, usual class: inhibitors | actives 2.3% (n = 200,000) | AID 1476; also: nearly all actives have a fitted effect of over 40% in size
Target sequence (P25779 123-467 limits assumed): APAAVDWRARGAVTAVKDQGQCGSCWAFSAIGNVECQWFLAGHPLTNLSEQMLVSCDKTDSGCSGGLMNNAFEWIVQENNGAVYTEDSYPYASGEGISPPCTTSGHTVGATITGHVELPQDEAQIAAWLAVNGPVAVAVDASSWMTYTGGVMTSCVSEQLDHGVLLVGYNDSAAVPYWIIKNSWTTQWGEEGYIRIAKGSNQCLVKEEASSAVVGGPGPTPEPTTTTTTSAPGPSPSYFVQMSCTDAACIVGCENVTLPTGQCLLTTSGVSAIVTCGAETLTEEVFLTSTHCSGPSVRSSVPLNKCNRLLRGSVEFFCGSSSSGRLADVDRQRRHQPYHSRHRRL
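Purified cruzain at 1.5 nM, pre-incubated 15 min with compound at room temperature in 100 mM sodium acetate pH 5.5, 5 mM DTT, 0.00005% Triton X-100. Reaction started with 2 uM Z-FR-AMC; AMC fluorescence increase over 60 s gives rate.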
Cruzain inh Det – blocks cruzain activity in presence of Triton detergent; P25779; purified cruzain, Z-FR-AMC fluorescence, 0.01% Triton; Potency, µM, usual class: inhibitors; actives 0.43% (n = 200,000); also: nearly all actives have a fitted effect of over 40% in size
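Enzyme 1.5 nM, Z-FR-AMC 2 uM, NaOAc 100 mM pH 5.5, DTT 5 mM, Triton X-100 0.01%; 15 min RT compound preincubation; kinetic ex360/em450, 60 s delta.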
Of the large screens only hits and unclear results are named; the others gave an inactive call. Rows were chosen to be rich in hits. Some 2.4% of all compounds tested hit in one or more screens of this group. Calls follow the shape of the dose curve; as a rule, active = well fitted curve in the direction sought with a large enough effect; inconclusive = small, poorly fitted or top-dose-only effect, or another doubt; inactive = no such curve, though single readings can be large; an effect the other way counts as inactive or inconclusive.

COc1cccc(CSc2nc(-c3ccccc3F)nc3c2Cc2c(CO)cnc(C)c2O3)c1	none
O=CC(O)C(O)C(O)C(O)CO (stereo not given)	none
Cc1ccc(-c2csc(=Nc3ccccc3)n2Cc2ccc3c(c2)OCO3)cc1	Cruzain inh noDet inconclusive
Cc1cc(C)cc(N(C)S(=O)(=O)c2nnc(NC(=O)COc3ccc(C)c(C)c3)s2)c1	none
CCOc1ccc2c(c1)-c1c(ssc1=S)C(C)(C)N2C(=O)CSC1=NCCS1	Cruzain inh noDet 15.8µM
O=C(Nc1ccccc1NC(=O)c1ccco1)c1ccco1	none
CCOCCOC(=O)c1[nH]c2c(c1C)C(=O)CC(c1ccc(N(C)C)cc1)C2 (stereo not given)	none
N#CC1=C(N)SC(N)=C(C#N)C1c1cccc(Oc2ccccc2)c1	Cruzain inh noDet 25.1µM
O=C(NC1CCCC1)c1ccc(CSc2nc3ccncc3n2Cc2ccccc2F)cc1	none
CCS(=O)(=O)c1c(Nc2ccc(F)c(Cl)c2)sc(C(=O)c2ccccc2)c1N	none
CC(=O)N1CCc2c(sc3c2c(=O)n(-c2ccccc2)c(=O)n3CC(=O)Nc2ccccc2C)C1	none
COC(=O)c1ccc(-c2nc3cc(Cl)c(N)cc3s2)cc1	Cruzain inh noDet 7.9µM
C/C(=N/NS(=O)(=O)c1ccc(C)cc1)c1cccc(NC(=O)c2cccc(Cl)c2)c1	none
CC(=O)c1cccc(NC(=O)COC(=O)[C@@H](NC(=O)OCc2ccccc2)C(C)C)c1	Cruzain inh noDet 25.1µM, Cruzain inh Det 15.8µM
Cc1cc(Cl)ccc1NC(=O)CSc1nc2c(c(=O)[nH]1)CCC2	none
CCCCc1cc(=O)oc2c(CN3CCCC3)c(O)ccc12	Cruzain inh noDet inconclusive, Cruzain inh Det 25µM
Cc1cc(C)c(S(=O)(=O)N2CCN(c3ccc([N+](=O)[O-])c(NCC4CCCO4)c3)CC2)c(C)c1 (stereo not given)	Cruzain inh noDet inconclusive
COc1ccccc1OCC(=O)Nc1oc(-c2ccccc2)c(-c2ccccc2)c1C#N	Cruzain inh noDet inconclusive
COC(=O)c1c(NC(=O)CS(=O)(=O)c2ccc(C)cc2)sc2c1CCCC2	Cruzain inh noDet inconclusive
Fc1cccc(Nc2nc3ccccc3n3nnnc23)c1	Cruzain inh noDet inconclusive
CC(C)NC(=O)c1cc2cc([N+](=O)[O-])ccc2s1	none
CCC(=O)NCCc1nc2ccccc2[nH]1	none
O=C(Nc1ccc2c(c1)CCC2)c1cc(S(=O)(=O)N2CCN(c3ccccc3)CC2)ccc1Cl	Cruzain inh noDet 4µM
CC(=O)Nc1nc(C)c(-c2csc(Nc3cccc([N+](=O)[O-])c3)n2)s1	none
Oc1c(C(Nc2nc3ccccc3s2)c2ccco2)ccc2cccnc12 (stereo not given)	Cruzain inh noDet 7.9µM
COc1ccc(-c2c3c([nH]c(=S)c2C#N)CCC3)cc1	Cruzain inh noDet 16µM
Cc1[nH]n(-c2ccccc2)c(=O)c1C(C[N+](=O)[O-])c1ccc(Cl)cc1 (stereo not given)	none
CCn1c(C)c(/C=N/Nc2nc3ccccc3s2)c2ccccc21	Cruzain inh noDet 13µM
Cc1ccccc1NC(=O)Cn1nnc(S(=O)(=O)c2ccc(C(C)(C)C)cc2)c1N	Cruzain inh noDet 7.9µM
CCOc1ccc(NC(=O)C2CC(=O)NC(=Nc3ccc(Cl)c(Cl)c3)S2)cc1 (stereo not given)	Cruzain inh noDet 10µM, Cruzain inh Det inconclusive
CC(C)c1cc(C(N)=O)c(NC(=O)c2cccc(COc3ccc(Cl)cc3)c2)s1	Cruzain inh noDet 20µM
O=C(Nc1ccc(O)c(-c2nc3ccccc3o2)c1)C1(c2ccccc2)CCCC1	Cruzain inh noDet 25µM
O=c1cc(-c2ccccc2)c2ccc(O)c(CN3CCCCC3)c2o1	Cruzain inh noDet inconclusive
CCc1ccccc1NC(=O)CCC(=O)N1CC(C)Oc2ccc(C)cc21 (stereo not given)	none
Oc1c(C=C2N=c3ccccc3=N2)sc(=S)n1-c1ccccc1	Cruzain inh noDet 10µM
CCCC(=O)Nc1nc(C)c(-c2csc(Nc3cc(OC)ccc3OC)n2)s1	none
CC(C)n1c(SCC(=O)c2ccc(F)cc2)nc2c(sc3ccccc32)c1=O	none
COc1ccc2cc3cc(C(=O)NCCN4CCN(Cc5ccccc5)CC4)oc3nc2c1	Cruzain inh Det inconclusive
CCCCc1ccc(NC(=O)COc2ccc(C(=O)Nc3ccccc3OC)cc2)cc1	none
CCc1ccc(C2c3c(-c4cc(C)ccc4O)n[nH]c3C(=O)N2Cc2cccnc2)cc1 (stereo not given)	none
COCCOC(=O)c1c(C)n(S(=O)(=O)c2ccc(C)cc2)c2ccc(NS(=O)(=O)c3ccc(C)cc3)cc12	Cruzain inh noDet 10µM
COc1ccc(-c2nc(-c3ccccc3)c(-c3ccccc3)[nH]2)cc1Br	Cruzain inh noDet 3.16µM
O=C(NCc1ccccc1Cl)c1cccc(C(F)(F)F)c1	none
COc1ccccc1Cn1c(CNS(=O)(=O)c2ccccc2Cl)nc2cccnc21	none
CCOC(=O)/C=c1\s/c(=C\c2ccc(-c3ccccc3)cc2)c(=O)n1CC(=O)NCc1ccc2c(c1)OCO2	Cruzain inh noDet 2.5µM
CCOC(=O)c1[nH]c2ccccc2c1NC(=O)c1ccc(C)c(C)c1	none
COCCn1c(=NC(=O)c2ccc(S(=O)(=O)N3CCc4ccccc4C3)cc2)sc2cc(S(N)(=O)=O)ccc21	Cruzain inh noDet inconclusive
COc1ccc(C(=O)Nc2ccccc2C(=O)OCc2cc(=O)n3c4c(sc3n2)CCCC4)cc1	none
CC(C)c1cccc(C(C)C)c1NC(=O)c1ccc(OCC(=O)NCc2ccccc2)cc1	Cruzain inh noDet 7.9µM
Cc1cc(C(=O)CSc2nnc(-c3ccc(F)cc3)o2)c(C)n1CC1CCCO1 (stereo not given)	none
CCN(CC)S(=O)(=O)c1ccc(C(=O)NCCSc2c[nH]c3ccccc23)cc1	none
Cc1ccc(CN2CCCn3nc(C(=O)NCC(C)c4ccccc4)cc3C2=O)cc1 (stereo not given)	none
CC(C)(C)C1CCc2c(sc(NC(=O)c3cccc(Cl)c3)c2C(=O)NCc2ccco2)C1 (stereo not given)	none
O=C(CSc1nc(O)cc(=O)n1-c1ccccc1)Nc1ccc2c3c(cccc13)CC2	Cruzain inh noDet inconclusive, Cruzain inh Det 25.1µM
O=C(/C=C/NNC(=O)c1ccccc1)c1ccc(Br)cc1	Cruzain inh noDet inconclusive
O=C(Nc1cccc(Cl)c1)c1cc2c(=O)[nH]c3ccccc3c2s1	none
COC(=O)c1ccccc1NC(=O)CN1C(=O)C2CCCN2c2ncc(Cl)cc21 (stereo not given)	Cruzain inh noDet 10µM
Cc1cc(C)n2nc(CNS(=O)(=O)c3ccccc3)nc2n1	none
Cc1[nH]c2ccccc2c1C(=O)CSc1nc2cc(S(=O)(=O)N3CCCCC3)ccc2o1	Cruzain inh noDet 25.1µM
Cc1cc(C)n(C(C)CC(=O)Nc2cccc(C(F)(F)F)c2)n1 (stereo not given)	none
CC(C)[C@H](NC(=O)[C@H](CCCN=C(N)N)NC(=O)NC(Cc1ccccc1)C(=O)O)C(=O)NC(C=O)CCCN=C(N)N (stereo not given in full)	Cruzain inh noDet 0.032µM, Cruzain inh Det 0.035µM
O=C(Nc1cc(Cl)ccc1Cl)c1ccc(-c2ccccc2)cc1	none
